# The source made the active and inactive calls. The calls were made as follows: active = hit-call score of the fitted dose curve at least 0.9, where 1 is the maximum; inactive = score below 0.9.
# Read-out: Bcl-2 (BAX) gene, BAX (gene 581)
# Assay: LTEA_HepaRG_BAX: Life Technologies and Expression Analysis (LTEA) Assay for Bcl-2 (BAX) gene using HepaRG (AID 2283470)
# Details: mRNA level, 48 h; actives raise or lower the signal
# Method in brief: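 Concentration-response endpoint fitted in both directions relative to 0.5% DMSO vehicle. Human HepaRG cultures receive test chemicals for 48 h at up to 100 uM; BAX mRNA is quantified by qRT-PCR against housekeeping genes.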
row,SMILES,outcome
1,COc1ccc(-n2nc(C(F)F)cc2-c2ccc(S(C)=O)cc2)cc1 (stereo not given),inactive
2,Nc1nc2ncc(CNc3ccc(C(=O)N[C@@H](CCC(=O)O)C(=O)O)cc3)nc2c(=O)[nH]1,inactive
3,CC(C)=CCCC(C)=CC=O,inactive
4,COc1ccc(/C=C/S(=O)(=O)NC(=O)c2ccc(C)cc2Cl)cc1,inactive
5,C1=CCCC=CCCC=CCC1,inactive
6,Nc1cccc(N)c1,inactive
7,CN(C)c1ccc(Cc2ccc(N(C)C)cc2)cc1,inactive
8,On1ccccc1=S,inactive
9,O=C1OC(=O)C2C3C=CC(C3)C12 (stereo not given),inactive
10,C=CC(=C)CCC=C(C)C,inactive
11,Cn1c(=O)c2c(ncn2C)n(C)c1=O,inactive
12,O=C(OC[C@H]1O[C@@H](OC(=O)c2cc(O)c(O)c(OC(=O)c3cc(O)c(O)c(O)c3)c2)[C@H](OC(=O)c2cc(O)c(O)c(OC(=O)c3cc(O)c(O)c(O)c3)c2)[C@@H](OC(=O)c2cc(O)c(O)c(OC(=O)c3cc(O)c(O)c(O)c3)c2)[C@@H]1OC(=O)c1cc(O)c(O)c(OC(=O)c2cc(O)c(O)c(O)c2)c1)c1cc(O)c(O)c(OC(=O)c2cc(O)c(O)c(O)c2)c1,inactive

# Read-out: adenosine kinase (ADK) gene, ADK (gene 132)
# Assay: LTEA_HepaRG_ADK: Life Technologies and Expression Analysis (LTEA) Assay for adenosine kinase (ADK) gene using HepaRG (AID 2283471)
# Details: mRNA level, 48 h; actives raise or lower the signal
# Method in brief: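 ADK expression quantified by qRT-PCR, normalised to three housekeeping genes, after 48 h exposure of HepaRG cells to eight concentrations (top 100 uM, half-log steps, duplicate, 0.5% DMSO). Up- or down-regulation fitted relative to vehicle.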
SMILES,outcome,AC50
CCn1nc(Cc2ccccc2)cc1C1CCN(C[C@H]2C[C@H](N(C)[C@@H](C(=O)O)C(C)C)C[C@@H]2c2cccc(F)c2)CC1,inactive,–
O=c1n(CC2CO2)c(=O)n(CC2CO2)c(=O)n1CC1CO1 (stereo not given),inactive,–
O=C(O)CCN(C1(C(=O)NO)CCCC1)S(=O)(=O)c1ccc(Oc2ccc(F)cc2)cc1,inactive,–
CCNc1ccccc1,inactive,–
Cc1c(-c2cccnc2)c2ccccc2n1CCCCC(=O)O,inactive,–
COC(=O)c1ccccc1O,inactive,–
CC1=CC(=O)CC(C)(C)C1,inactive,–
O=C(O)c1cc(N=Nc2ccc(S(=O)(=O)Nc3ccccn3)cc2)ccc1O,inactive,–
CC(=O)OC[C@H]1O[C@@](COC(C)=O)(O[C@H]2O[C@H](COC(C)=O)[C@@H](OC(C)=O)[C@H](OC(C)=O)[C@H]2OC(C)=O)[C@@H](OC(C)=O)[C@@H]1OC(C)=O,inactive,–
CC(C)CC(C)(O)C#CC(C)(O)CC(C)C (stereo not given),inactive,–
CC(C)(O)c1coc(S(=O)(=O)NC(=O)Nc2c3c(cc4c2CCC4)CCC3)c1,inactive,–
CC(C)CCCCCCCOC(=O)CCCCC(=O)OCCCCCCCC(C)C,inactive,–
CCOc1cccc(-n2cc(C(=O)N3CCN(c4cc(C(=O)O)c5ccccc5c4)CC3)nc2-c2ccc(C)cc2)c1,–,82.9 µM (active)
COc1ccc2sc(C(=O)Nc3nnn[nH]3)c(OC(C)C)c2c1,inactive,–
Clc1nc(Cl)c(Cl)c(Cl)c1Cl,inactive,–
COC(=O)CC(=O)OC,inactive,–
O=c1[nH]c2ccc(S(=O)CCN3CCC(Cc4ccc(F)cc4)CC3)cc2o1 (stereo not given),inactive,–
COc1ccc(-n2nc(C(F)F)cc2-c2ccc(S(C)=O)cc2)cc1 (stereo not given),inactive,–
Nc1nc2ncc(CNc3ccc(C(=O)N[C@@H](CCC(=O)O)C(=O)O)cc3)nc2c(=O)[nH]1,inactive,–
CC(C)=CCCC(C)=CC=O,inactive,–
COc1ccc(/C=C/S(=O)(=O)NC(=O)c2ccc(C)cc2Cl)cc1,inactive,–
C1=CCCC=CCCC=CCC1,inactive,–
Nc1cccc(N)c1,inactive,–
CN(C)c1ccc(Cc2ccc(N(C)C)cc2)cc1,inactive,–
On1ccccc1=S,inactive,–
O=C1OC(=O)C2C3C=CC(C3)C12 (stereo not given),inactive,–
C=CC(=C)CCC=C(C)C,inactive,–
Cn1c(=O)c2c(ncn2C)n(C)c1=O,inactive,–
O=C(OC[C@H]1O[C@@H](OC(=O)c2cc(O)c(O)c(OC(=O)c3cc(O)c(O)c(O)c3)c2)[C@H](OC(=O)c2cc(O)c(O)c(OC(=O)c3cc(O)c(O)c(O)c3)c2)[C@@H](OC(=O)c2cc(O)c(O)c(OC(=O)c3cc(O)c(O)c(O)c3)c2)[C@@H]1OC(=O)c1cc(O)c(O)c(OC(=O)c2cc(O)c(O)c(O)c2)c1)c1cc(O)c(O)c(OC(=O)c2cc(O)c(O)c(O)c2)c1,inactive,–

# Read-out: Alpha-fetoprotein (AFP) gene, AFP (gene 174)
# Assay: LTEA_HepaRG_AFP: Life Technologies and Expression Analysis (LTEA) Assay for Alpha-fetoprotein (AFP) gene using HepaRG (AID 2283472);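 as to AC50: AFP transcript by TaqMan qRT-PCR normalized to ACTB GAPDH and POLR2A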
# Details: mRNA level, 48 h; actives raise or lower the signal
# Method in brief: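 After a 48 h plating period, cells are moved to serum-free induction medium and dosed in duplicate (100 uM maximum, half-log dilutions, 0.5% DMSO) for another 48 h. Total RNA goes to TaqMan qRT-PCR; AFP signal is housekeeping-normalized.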
SMILES,AC50,outcome
CCn1nc(Cc2ccccc2)cc1C1CCN(C[C@H]2C[C@H](N(C)[C@@H](C(=O)O)C(C)C)C[C@@H]2c2cccc(F)c2)CC1,50 µM (active),–
O=c1n(CC2CO2)c(=O)n(CC2CO2)c(=O)n1CC1CO1 (stereo not given),–,inactive
O=C(O)CCN(C1(C(=O)NO)CCCC1)S(=O)(=O)c1ccc(Oc2ccc(F)cc2)cc1,–,inactive
CCNc1ccccc1,–,inactive
Cc1c(-c2cccnc2)c2ccccc2n1CCCCC(=O)O,–,inactive
COC(=O)c1ccccc1O,–,inactive
CC1=CC(=O)CC(C)(C)C1,–,inactive
O=C(O)c1cc(N=Nc2ccc(S(=O)(=O)Nc3ccccn3)cc2)ccc1O,–,inactive
CC(=O)OC[C@H]1O[C@@](COC(C)=O)(O[C@H]2O[C@H](COC(C)=O)[C@@H](OC(C)=O)[C@H](OC(C)=O)[C@H]2OC(C)=O)[C@@H](OC(C)=O)[C@@H]1OC(C)=O,–,inactive
CC(C)CC(C)(O)C#CC(C)(O)CC(C)C (stereo not given),–,inactive
CC(C)(O)c1coc(S(=O)(=O)NC(=O)Nc2c3c(cc4c2CCC4)CCC3)c1,–,inactive
CC(C)CCCCCCCOC(=O)CCCCC(=O)OCCCCCCCC(C)C,–,inactive
CCOc1cccc(-n2cc(C(=O)N3CCN(c4cc(C(=O)O)c5ccccc5c4)CC3)nc2-c2ccc(C)cc2)c1,29.8 µM (active),–
COc1ccc2sc(C(=O)Nc3nnn[nH]3)c(OC(C)C)c2c1,59.5 µM (active),–
Clc1nc(Cl)c(Cl)c(Cl)c1Cl,–,inactive
COC(=O)CC(=O)OC,50 µM (active),–
O=c1[nH]c2ccc(S(=O)CCN3CCC(Cc4ccc(F)cc4)CC3)cc2o1 (stereo not given),61.1 µM (active),–
COc1ccc(-n2nc(C(F)F)cc2-c2ccc(S(C)=O)cc2)cc1 (stereo not given),–,inactive
Nc1nc2ncc(CNc3ccc(C(=O)N[C@@H](CCC(=O)O)C(=O)O)cc3)nc2c(=O)[nH]1,–,inactive
CC(C)=CCCC(C)=CC=O,–,inactive
COc1ccc(/C=C/S(=O)(=O)NC(=O)c2ccc(C)cc2Cl)cc1,–,inactive
C1=CCCC=CCCC=CCC1,–,inactive
Nc1cccc(N)c1,–,inactive
CN(C)c1ccc(Cc2ccc(N(C)C)cc2)cc1,50 µM (active),–
On1ccccc1=S,–,inactive
O=C1OC(=O)C2C3C=CC(C3)C12 (stereo not given),–,inactive
C=CC(=C)CCC=C(C)C,–,inactive
Cn1c(=O)c2c(ncn2C)n(C)c1=O,–,inactive
O=C(OC[C@H]1O[C@@H](OC(=O)c2cc(O)c(O)c(OC(=O)c3cc(O)c(O)c(O)c3)c2)[C@H](OC(=O)c2cc(O)c(O)c(OC(=O)c3cc(O)c(O)c(O)c3)c2)[C@@H](OC(=O)c2cc(O)c(O)c(OC(=O)c3cc(O)c(O)c(O)c3)c2)[C@@H]1OC(=O)c1cc(O)c(O)c(OC(=O)c2cc(O)c(O)c(O)c2)c1)c1cc(O)c(O)c(OC(=O)c2cc(O)c(O)c(O)c2)c1,8.86 µM (active),–
